Assay [1] in a line: Nuclear factor erythroid 2-related factor 2/antioxidant responsive element (Nrf2/ARE) small molecule agonists: qHTS cell viability counter screen in human keratinocytes (AID 1919968; active means well fitted curve in the direction sought with a large enough effect in the repeat runs; an effect the other way counts as inactive or inconclusive; further: nearly all actives have a fitted effect of over 55% in size). A digest of the protocol: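 CellTiter-Fluor fluorescence, read 1 h after reagent, gave viability in the same wells as the ARE-luciferase assay. KeratinoSens cells (1,500/well) had 23 h compound exposure at 37 C/5% CO2 following 5 h plating.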
On the technique in general: In qHTS, concentration-response curves come from the screen itself.

The nature of assay [2]: Nuclear factor erythroid 2-related factor 2/antioxidant responsive element (Nrf2/ARE) small molecule agonists: luciferase reporter gene qHTS assay in human keratinocytes (AID 1919969). Further: nearly all actives have a fitted effect of over 35% in size. Further: potency means the concentration at half of the fitted maximal effect. In general terms: Reporter assays use an easily measured gene product as a stand-in for the process of interest.
Assay [3] has as its target Gonadotropin-releasing hormone receptor (Homo sapiens) (UniProt P30968). As to the kind of experiment: Human gonadotropin-releasing hormone receptor (GnRHR) small molecule agonists, calcium flux assay in GnRHR-HEK293 cells (AID 1920063). Further: nearly all actives have a fitted effect of over 35% in size. Further: potency means the concentration at half of the fitted maximal effect. Put shortly:
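Agonist mode: compounds at 15 concentrations, in triplicate, went onto calcium dye-loaded GnRHR-HEK293 cells. Intracellular calcium was then followed as 480/540 nm fluorescence at 1 s intervals over 3 min.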
(In general: Calcium flux is commonly read through the fluorescence of an indicator in the cells.)

The target in assay [4] is KiSS-1 receptor (Homo sapiens) (UniProt Q969F8). As to the kind of experiment: Human kisspeptin (KISS1R) small molecule agonists, calcium flux assay in KISS1R-HEK293 cells (AID 1920064; active means well fitted curve in the direction sought with a large enough effect in the repeat runs; an effect the other way counts as inactive or inconclusive). A digest of the protocol: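 Agonist mode: intracellular calcium rise tracked at 1 s intervals over 3 min (480/540 nm) immediately after compound addition to dye-loaded KISS1R-HEK293 stable cells. Each compound tested at 15 concentrations in triplicate.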
KiSS-1 receptor (Homo sapiens), sequence (Q969F8 whole entry, looked up): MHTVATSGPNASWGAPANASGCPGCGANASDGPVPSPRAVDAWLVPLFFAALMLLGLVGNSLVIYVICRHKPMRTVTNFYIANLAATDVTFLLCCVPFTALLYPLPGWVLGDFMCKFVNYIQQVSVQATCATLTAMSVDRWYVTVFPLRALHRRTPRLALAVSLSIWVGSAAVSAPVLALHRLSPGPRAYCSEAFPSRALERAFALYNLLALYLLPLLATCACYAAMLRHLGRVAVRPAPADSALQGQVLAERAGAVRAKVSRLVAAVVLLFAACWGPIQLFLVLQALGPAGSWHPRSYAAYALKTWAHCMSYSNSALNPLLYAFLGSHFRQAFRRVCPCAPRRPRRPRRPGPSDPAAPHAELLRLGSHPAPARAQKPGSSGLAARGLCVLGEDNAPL

Assay [5] in a line: G protein-coupled receptor (GPCR) small molecule agonists, calcium flux assay: HEK293 wild type cell line counter screen (AID 1920065). Put shortly:
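Calcium flux counter screen: compound added in agonist mode at 15 concentrations in triplicate to dye-loaded parental HEK293 cells. Fluorescence (480/540) read kinetically for 3 min; ATP served as positive control.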

Assay [6] can be described thus: p53 small molecule agonists, cell-based qHTS assay with rat liver microsomes: qHTS cell viability counter screen (AID 1963580). Further: nearly all actives have a fitted effect of over 45% in size. A digest of the protocol:
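Cytotoxicity counter screen: intracellular ATP measured by CellTiter-Glo luminescence in the same wells as the beta-lactamase reporter read, on HCT-116 p53RE-bla cells exposed 16 h at 37 C to compounds with rat liver microsomes and NADPH, each 0.5 mg/mL final.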

Assay [7] is described as follows: p53 small molecule agonists, cell-based qHTS assay: qHTS cell viability counter screen (AID 1963581). Further: nearly all actives have a fitted effect of over 45% in size. Put shortly: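 Counter screen read by CellTiter-Glo luminescence (ATP content, 30 min at room temperature), run in the same wells as the beta-lactamase reporter read. HCT-116 p53RE-bla cells saw compounds for 16 h at 37 C.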
In assay [8] the target is 5-hydroxytryptamine receptor 2A (Homo sapiens) (UniProt P28223). Briefly: 5-hydroxytryptamine receptor 2A (HTR2A) small molecule antagonists, cell-based qHTS assay (AID 1963586). Further: nearly all actives have a fitted effect of over 45% in size. Put shortly:
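CHO cells stably expressing human HTR2A were plated for 18 h at 37 C, then loaded with calcium dye for 1 h. Compounds were preincubated 5 min at room temperature before DOI (4 nM solution) was added. Kinetic fluorescence was read for 3 min.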

For assay [9] the target is unchanged. As to the kind of experiment: 5-hydroxytryptamine receptor 2A (HTR2A) small molecule agonists, cell-based qHTS assay (AID 1963587). Further: nearly all actives have a fitted effect of over 30% in size. Put shortly: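 CHO cells stably expressing human HTR2A, plated 18 h, loaded with calcium dye 1 h at 37 C. Agonist mode: compounds added and intracellular calcium fluorescence recorded kinetically for 2 min at 1 sec intervals.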

The target in assay [10] is Muscarinic acetylcholine receptor M1 (Homo sapiens) (UniProt P11229). As to the kind of experiment: Cholinergic receptor muscarinic 1 (CHRM1) small molecule antagonists, cell-based qHTS assay (AID 1963588). Further: nearly all actives have a fitted effect of over 40% in size. A digest of the protocol: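 Compounds were tested at 15 concentrations in three independent runs. Dye-loaded CHRM1-CHO cells were exposed 5 min at room temperature before stimulation by acetylcholine added at 50nM. Intracellular calcium was read kinetically on FDSS for 3 min.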
Muscarinic acetylcholine receptor M1 (Homo sapiens), sequence (P11229 whole entry, looked up): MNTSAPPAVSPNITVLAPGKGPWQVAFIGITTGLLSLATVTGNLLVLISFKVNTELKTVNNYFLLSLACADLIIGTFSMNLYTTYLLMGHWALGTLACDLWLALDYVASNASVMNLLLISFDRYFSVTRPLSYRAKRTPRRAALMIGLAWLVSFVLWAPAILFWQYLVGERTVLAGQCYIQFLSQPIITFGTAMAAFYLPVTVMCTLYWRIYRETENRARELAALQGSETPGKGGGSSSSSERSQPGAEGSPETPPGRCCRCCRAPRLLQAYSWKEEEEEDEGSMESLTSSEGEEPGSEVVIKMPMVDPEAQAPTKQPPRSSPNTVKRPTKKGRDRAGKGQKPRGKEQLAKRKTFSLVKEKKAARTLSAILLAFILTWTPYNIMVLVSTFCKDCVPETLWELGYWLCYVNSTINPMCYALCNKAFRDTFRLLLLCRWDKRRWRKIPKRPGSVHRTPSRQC

Assay [11] has the same target. Briefly: Cholinergic receptor muscarinic 1 (CHRM1) small molecule agonists, cell-based qHTS assay (AID 1963589). Further: nearly all actives have a fitted effect of over 35% in size. Put shortly:
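Agonist-mode calcium-flux screen: compounds at 15 concentrations, three independent runs, were pin-transferred onto dye-loaded human CHRM1-CHO cells. Fluorescence was then recorded kinetically every second over minutes.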

Assay [12] in a line: cAMP Responsive Elements (CRE) small molecule agonists, cell-based qHTS assay (AID 1963590). Put shortly:
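Agonist mode: compound added to CRE-bla HEK 293T cells (2,000/well, 18 h after plating) for 3 h at 37 C/5% CO2. Reporter activity detected via FRET beta-lactamase substrate, 2 h room-temperature loading.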

Assay [13] is described as follows: cAMP Responsive Elements (CRE) small molecule antagonists, cell-based qHTS assay (AID 1963591; active means well fitted inhibition curve with a large enough effect in the signal ratio in the repeat runs, not every such curve was filed as active; the % refers to the signal ratio). Put shortly: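 Antagonist mode: compounds are added alongside the adenylyl cyclase activator NKH477 (0.25 uM final) to CRE-bla HEK293T cells for 3 h. LiveBLAzer FRET substrate, 2 h at room temperature, reports bla expression.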
In assay [14] the target is Beta-2 adrenergic receptor (Homo sapiens) (UniProt P07550). Briefly: Adrenergic beta2 receptor (ADRB2) small molecule antagonists, cell-based qHTS assay (AID 1963592). Further: series mostly up to about 92 µM; nearly all actives have a fitted effect of over 50% in size. Put shortly:
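Assay format: CHO-ADRB2 cells, 18-20hr seeding at 37C/5% CO2, then compound plus 1nM isoproterenol agonist mix for 0.5hr RT. Homogeneous time-resolved fluorescence cAMP detection after 1hr, expressed as 665/615 nm ratio.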

For assay [15] the target is unchanged. Briefly: Adrenergic beta2 receptor (ADRB2) small molecule agonists, cell-based qHTS assay (AID 1963593).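 Further: CHO cells stably overexpressing human ADRB2.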 Put shortly:
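CHO cells stably over-expressing ADRB2 were plated overnight at 37C, then dosed with compounds plus a stimulation mix containing 100uM IBMX and 25uM Ro-20-1724 for 0.5hr at room temperature. cAMP was measured by HTRF competition, 1hr.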

Assay [16] deals with D(2) dopamine receptor (Homo sapiens) (UniProt P14416). As to the kind of experiment: Dopamine D2 receptor (DRD2) small molecule agonists, cell-based qHTS assay (AID 1963594). Further: nearly all actives have a fitted effect of over 35% in size. Put shortly: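 HEK293 cells stably expressing human DRD2, pre-treated with PDE inhibitor Ro20-1724 (0.1 mM final) and compound 10 min at room temperature, then stimulated with NKH477 (200nM […]) for 30 min. cAMP read by HTRF (665/620 nm).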
D(2) dopamine receptor (Homo sapiens), sequence (P14416 whole entry, looked up): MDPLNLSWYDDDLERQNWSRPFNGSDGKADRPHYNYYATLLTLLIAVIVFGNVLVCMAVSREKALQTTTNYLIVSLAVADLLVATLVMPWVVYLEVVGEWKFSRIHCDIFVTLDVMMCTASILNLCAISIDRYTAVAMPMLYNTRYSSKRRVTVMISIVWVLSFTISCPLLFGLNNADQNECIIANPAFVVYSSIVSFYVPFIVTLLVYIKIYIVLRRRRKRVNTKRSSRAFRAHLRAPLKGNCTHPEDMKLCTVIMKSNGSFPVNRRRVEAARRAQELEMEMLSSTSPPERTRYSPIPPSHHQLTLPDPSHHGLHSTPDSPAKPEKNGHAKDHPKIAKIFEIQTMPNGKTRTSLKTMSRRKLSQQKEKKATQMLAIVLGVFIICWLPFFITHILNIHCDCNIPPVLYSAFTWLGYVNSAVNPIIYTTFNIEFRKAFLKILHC

Assay [17] shares this target. As to the kind of experiment: Dopamine D2 receptor (DRD2) small molecule antagonists, cell-based qHTS assay (AID 1963595; active means well fitted inhibition curve with a large enough effect in the signal ratio in the repeat runs, with a control signal flat; the % refers to the signal ratio; further: potency means the concentration at half of the fitted maximal effect). A digest of the protocol:
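Readout: HTRF cAMP, cAMP-d2 competing with cellular cAMP for anti-cAMP cryptate, read after 1 h. Cells: DRD2-HEK293. Conditions: 0.1 mM Ro20-1724, 12 nM quinpirole, 200 nM NKH477, 30 min RT.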

Assay [18] can be described thus: p53 small molecule agonists, cell-based qHTS assay with human liver microsomes (AID 1963577).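 Further: p53 response element beta-lactamase reporter cells with liver microsomes plus NADPH.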 Put shortly: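 Reporter activation was measured by LiveBLAzer fluorescence intensity in p53RE-bla cells, which had been exposed to compounds for 16 h at 37 C alongside 0.5 mg/mL human liver microsomes and 0.5 mg/mL NADPH (final concentrations).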
Assay [19] can be described thus: p53 small molecule agonists, cell-based qHTS assay with human liver microsomes: qHTS cell viability counter screen (AID 1963579). Further: nearly all actives have a fitted effect of over 45% in size. A digest of the protocol:
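HLM-supplemented (0.5 mg/mL final) and NADPH-supplemented (0.5 mg/mL final) p53RE-bla cultures, 4,000 cells per well, were dosed with compounds in DMSO for 16 h at 37 C; luminescent ATP detection (CellTiter-Glo, 30 min, room temperature) quantified surviving cells.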

Assay [20] in a line: p53 small molecule agonists, cell-based qHTS assay (AID 1963582; active means well fitted activation curve with a large enough effect in the signal ratio in the repeat runs, not every such curve was filed as active; the % refers to the signal ratio). A digest of the protocol:
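Read-out is beta-lactamase FRET fluorescence after 2 h at room temperature with LiveBLAzer B/G substrate. p53 response element-bla cells were treated 16 h at 37 C with compounds in DMSO, added 5 h after seeding.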

Where “and” joins values, the source holds several entries; their conditions need not be identical. Equal values may be shown once. Records with an inconclusive call do not appear. Calls of active or inactive are those of the source. Unless noted, the call rests on the fitted dose curve.

Beta-2 adrenergic receptor (Homo sapiens), sequence (P07550 whole entry, looked up): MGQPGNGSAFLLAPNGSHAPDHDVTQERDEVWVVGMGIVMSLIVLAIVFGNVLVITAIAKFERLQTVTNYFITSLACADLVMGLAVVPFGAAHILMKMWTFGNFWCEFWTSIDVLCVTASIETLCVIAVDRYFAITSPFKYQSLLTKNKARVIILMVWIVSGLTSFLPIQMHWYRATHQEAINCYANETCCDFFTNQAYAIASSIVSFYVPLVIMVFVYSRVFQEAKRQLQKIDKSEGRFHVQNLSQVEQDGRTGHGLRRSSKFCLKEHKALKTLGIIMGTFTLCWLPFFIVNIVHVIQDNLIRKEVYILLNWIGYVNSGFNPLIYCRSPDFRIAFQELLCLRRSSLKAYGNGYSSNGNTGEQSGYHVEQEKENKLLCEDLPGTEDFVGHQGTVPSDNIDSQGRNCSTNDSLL
Gonadotropin-releasing hormone receptor (Homo sapiens), sequence (P30968 whole entry, looked up): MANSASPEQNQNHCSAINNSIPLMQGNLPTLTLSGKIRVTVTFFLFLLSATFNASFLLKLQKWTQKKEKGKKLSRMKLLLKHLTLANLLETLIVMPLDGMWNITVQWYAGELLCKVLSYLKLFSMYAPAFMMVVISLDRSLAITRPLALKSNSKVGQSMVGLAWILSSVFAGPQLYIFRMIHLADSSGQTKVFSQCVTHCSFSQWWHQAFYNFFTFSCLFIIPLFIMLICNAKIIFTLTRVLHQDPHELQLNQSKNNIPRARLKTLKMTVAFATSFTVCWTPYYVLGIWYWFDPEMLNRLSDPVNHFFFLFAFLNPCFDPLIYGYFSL
5-hydroxytryptamine receptor 2A (Homo sapiens), sequence (P28223 whole entry, looked up): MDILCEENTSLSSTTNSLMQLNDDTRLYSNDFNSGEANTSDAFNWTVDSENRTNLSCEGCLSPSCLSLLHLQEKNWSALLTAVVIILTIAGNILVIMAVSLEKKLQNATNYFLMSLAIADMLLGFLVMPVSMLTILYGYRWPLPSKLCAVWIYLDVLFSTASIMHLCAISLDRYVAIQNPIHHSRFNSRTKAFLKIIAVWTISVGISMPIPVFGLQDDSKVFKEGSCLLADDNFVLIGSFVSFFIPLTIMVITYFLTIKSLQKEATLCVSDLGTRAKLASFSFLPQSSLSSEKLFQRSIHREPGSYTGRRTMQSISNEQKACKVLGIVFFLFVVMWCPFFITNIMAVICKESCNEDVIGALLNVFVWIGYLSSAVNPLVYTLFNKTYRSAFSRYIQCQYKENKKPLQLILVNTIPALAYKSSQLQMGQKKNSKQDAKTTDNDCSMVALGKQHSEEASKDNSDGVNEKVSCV

`CO[Si](CCCNCCN)(OC)OC`: the Potency entry in assay [1], in assay [2], in assay [3], in [4], in assay [5] and in [6] was “inactive” throughout. The Potency result in assay [7], in [8], in assay [9], in [10], in assay [11] and in assay [12] was “inactive” throughout. Besides, the Potency result in [13], in assay [14], in assay [15], in [16] and in assay [17] was “inactive” each time.

`NC(=O)C1CO1` (centres undefined): the Potency entry in assay [1], in assay [2], in [3], in assay [4], in [18] and in assay [19] was “inactive” throughout. Also, the Potency entry in assay [6], in assay [7], in assay [20], in assay [8], in assay [9] and in assay [10] was “inactive” throughout. The Potency result in assay [11], in assay [12], in assay [13], in assay [14], in [15] and in [16] was “inactive” in each case.

Turning to `O=C(O)/C=C/C(=O)O`, the Potency result in assay [1], in assay [2], in assay [3], in assay [4], in assay [5] and in assay [8] was “inactive” throughout. Further, the Potency entry in [9], in assay [10], in assay [11], in assay [12], in [13] and in assay [14] was “inactive” each time. For the same compound, the Potency entry in assay [15], in assay [16] and in assay [17] was “inactive” throughout.

Take `Nc1cc([N+](=O)[O-])ccc1Cl`: the Potency entry in [1], in assay [2], in assay [3], in [4], in [18] and in assay [19] was “inactive” throughout. Also, the Potency result in assay [6], in [7], in assay [20], in assay [8], in [9] and in assay [10] was “inactive” throughout. For the same compound, the Potency entry in assay [11], in assay [12], in assay [13], in [14], in assay [15] and in assay [16] was “inactive” each time.

Turning to `CC(C)(C)c1cc(Cc2cc(C(C)(C)C)c(O)c(C(C)(C)C)c2)cc(C(C)(C)C)c1O`, the Potency result in assay [1], in assay [2], in assay [3], in [4], in assay [5] and in assay [19] was “inactive” each time. Further, the Potency result in assay [6], in assay [8], in [9], in assay [10], in [11] and in assay [12] was “inactive” each time. The Potency entry in [13], in assay [14], in assay [15], in assay [16] and in assay [17] was “inactive” each time.

On to `CC(C)(C)NCC(O)c1ccc(O)c(CO)c1` (centres undefined), for which the Potency entry in assay [1], in assay [2], in [4], in assay [5], in [7] and in assay [20] was “inactive” each time. Besides, in assay [16], the Potency result is “inactive”. In addition, the Potency was 30.1 nM (active) in assay [3]; 962 nM (active) and 750 nM (active) in [17].

For the compound `Cc1ccc(N=Nc2c(O)ccc3ccccc23)c(C)c1`, the Potency entry in assay [1], in assay [3], in assay [4], in assay [18], in [19] and in assay [6] was “inactive” each time. Also, the Potency entry in [7], in [20], in assay [8], in assay [9], in assay [10] and in [11] was “inactive” throughout. In addition, the Potency entry in assay [12], in [13], in [14], in [15], in assay [16] and in [17] was “inactive” throughout. Also, the Potency in [2] was 2660 nM (active).

As for `CO[C@@]1(NC(=O)CSC[C@@H](N)C(=O)O)C(=O)N2C(C(=O)O)=C(CSc3nnnn3C)CS[C@@H]21`, the Potency result in [1], in assay [2], in assay [3], in assay [4], in [5] and in assay [6] was “inactive” in each case. The Potency entry in assay [7], in [20], in assay [8], in assay [9], in [11] and in assay [13] was “inactive” each time. Besides, the Potency entry in assay [14], in assay [15], in [16] and in assay [17] was “inactive” each time.

The values are drawn from PubChem BioAssay (Tox21).
